# Hits are enriched below; roughly 2.9% of the tested compounds scored in any of these assays.
# DRD3 agonist = D3 dopamine receptor (human) agonism | P35462 | D3R DiscoveRx beta-arrestin cells, luminescence, 90 min | max activation, % | 410,000 compounds, 0.58% hits; in the data active = max activation above about 30%
#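 Agonist mode: compounds and dopamine controls were applied to plated cells for 90 min at 37 degrees C after an overnight attachment at 1500 cells/well. Luminescent read-out followed 30 - 60 minutes at room temperature with DiscoveRx detection reagent.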
# DRD3 antagonist = blocks the human D3 dopamine receptor; P35462; D3R cells, DiscoveRx beta-arrestin luminescence, antagonist mode; hits give low values; max response, negative = inhibition, %; 360,000 compounds, 2.5% hits; AID 652054; in the data active = max response below about -50%; inconclusive = no clear call, values can overlap the other calls
#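 Cells expressing the human receptor were seeded at 1500 cells/well, incubated overnight at 37 degrees C in 5% CO2, then exposed to library compounds with dopamine controls for 90 minutes at 37 degrees C before luminescent detection.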
# Rango-impB inh = inhibitors of Rango-importin beta complex formation; 340,000 compounds, 0.031% hits; Potency, µM (highest dose often 92.2 µM); Rango CFP/YFP FRET sensor + importin beta, 45 min; note: nearly all actives have a fitted effect of over 15% in size
#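 FRET biosensor Rango (snurportin 1 IBB between N-terminal EYFP and C-terminal Cerulean), 50 nM in PBS/1 mM DTT/0.02% Tween-20/0.1% BSA, preincubated 5 min RT with compound; 0.125 microM importin beta added, 45 min RT, CFP/YFP FRET ratio read.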
# Rango release inh = prevents RanGTP from dissociating the Rango-importin beta complex. O95149+P62826. Biochemical FRET Rango-importin beta, RanGTP-induced dissociation. Potency, µM (highest dose often 46.1 µM). 340,000 compounds, 0.071% hits. AID 540253; note: nearly all actives have a fitted effect of over 45% in size
#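 Rango FRET biosensor (snurportin-1 IBB flanked by N-terminal EYFP and C-terminal CFP10) at 0.1 uM, with 0.25 uM importin beta in PBS, 1mM DTT, 0.02% Tween-20, 0.1% BSA. 0.6 uM Ran, 2mM GTP and 0.2 uM RCC1 were then added for 45 min at room temperature. Inhibition read as loss of FRET rise.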
# TSG101-PTAP inh = blocks PTAP/TSG101 interaction to inhibit HIV-1 budding; Q99816; Fluorescence polarization, FITC-PTAP peptide / Tsg101 binding; Potency, µM (highest dose often 115 µM), usual class: inhibitors; 340,000 tested, under 10 active; AID 493005; active = well fitted inhibition curve with a large enough effect in the main read-out, with a control signal flat, not every such curve was filed as active; inconclusive = small, poorly fitted or top-dose-only effect, or effect the other way, or a change in a side signal; inactive = no such curve, though single readings can be large or run the other way
# Target sequence (Q99816 whole entry, looked up): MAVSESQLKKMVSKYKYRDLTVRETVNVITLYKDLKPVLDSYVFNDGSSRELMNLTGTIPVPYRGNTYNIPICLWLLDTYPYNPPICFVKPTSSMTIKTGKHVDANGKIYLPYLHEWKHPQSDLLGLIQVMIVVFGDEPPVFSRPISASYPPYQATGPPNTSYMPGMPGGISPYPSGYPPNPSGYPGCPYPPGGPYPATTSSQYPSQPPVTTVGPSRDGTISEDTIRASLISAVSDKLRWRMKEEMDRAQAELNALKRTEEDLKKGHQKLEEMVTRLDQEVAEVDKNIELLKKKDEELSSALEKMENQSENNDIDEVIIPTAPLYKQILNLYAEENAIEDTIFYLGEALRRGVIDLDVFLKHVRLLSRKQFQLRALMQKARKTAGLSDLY
#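 Compounds were pin-transferred onto Tsg101 binding domain (10 uM final) in HEPES pH 7.5 buffer, then FITC-PTAP peptide was added at 50 nM final. After 20 min at RT, polarization reported peptide displacement across a qHTS concentration series.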
# MmCpn inh = M. maripaludis TRiC chaperonin inhibition. AID 504842. 330,000 compounds, 0.031% hits. purified Mm-Cpn ATPase, ADP Transcreener TR-FRET. Potency, µM (doses to about 76.9 µM), usual class: inhibitors; active = well fitted inhibition curve with a large enough effect; inconclusive = small, poorly fitted or top-dose-only effect; note: nearly all actives have a fitted effect of over 80% in size
#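 TR-FRET (320 nm excitation; 590 and 665 nm emission) reports ADP made from 10 uM ATP by 25 nM enzyme; compounds were preincubated 10 min, reaction run 30 min, both at 37°C.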
# A number is an active result; – = inactive; ? = inconclusive; · = not tested or not shown. Unless noted, calls come from the whole dose curve.
SMILES,DRD3 agonist,DRD3 antagonist,Rango-impB inh,Rango release inh,TSG101-PTAP inh,MmCpn inh
CN(C1=C(NC(=O)c2ccccc2)C(=O)c2ccccc2C1=O)C1CCS(=O)(=O)C1 (stereo not given),–,-53.8,–,–,–,–
COc1cccc(NC(=O)C2CCN(c3nc4ccccc4nc3C(F)(F)F)CC2)c1,31.8,·,·,·,·,·
OC(COc1ccc2cc(Br)ccc2c1)CN1CCN(c2ccccn2)CC1 (stereo not given),227.3,–,–,–,–,–
CC1=C(C(=O)Nc2cccnc2)C(c2ccc(F)cc2)n2nc(SCc3ccccc3)nc2N1 (stereo not given),–,·,·,·,·,·
O=C(Nc1cccc(F)c1)NC1CCN(Cc2ccccc2)CC1,–,-82,–,–,–,–
CCN(Cc1ccccc1)Cc1c(O)ccc2c(=O)c(-c3ccc(Cl)cc3)c(C(F)(F)F)oc12,–,·,·,·,·,·
Fc1ccccc1N1CCN(CCCc2ccccc2)CC1,–,-92,–,–,–,–
CC(=O)c1ccc(NC(=O)CN(C)S(=O)(=O)c2cnc[nH]2)cc1,–,·,·,·,·,·
CCOC(=O)C1(CCOc2ccccc2)CCN(Cc2cccc(OC)c2)CC1,–,–,–,–,–,·
O=C(NC(CSCc1ccccc1)C(=O)N/N=C/c1ccc(O)cc1O)c1ccc([N+](=O)[O-])cc1 (stereo not given),50,–,?,–,–,–
COc1cccc(N2CCN(CC(=O)C34CC5CC(CC(C5)C3)C4)CC2)c1,–,–,–,–,–,–
COc1ccc(C2C(C(=O)Nc3cccnc3)=C(C)Nc3nc(SCc4ccccc4)nn32)cc1 (stereo not given),–,·,·,·,·,·
CCc1ccc(-n2c(=O)c3c4c(sc3n(Cc3ccccc3C#N)c2=O)CCC4)cc1,–,·,·,·,·,·
COC(=O)CN1C(=O)[C@H]2[C@@H](c3ccc(C)o3)N3C(=O)CN(Cc4ccccn4)C(=O)[C@@]3(Cc3ccccc3)[C@H]2C1=O,39,–,–,–,–,–
CC(C)(C)C1CCc2c(C(=O)N/N=C/c3cccs3)csc2C1 (stereo not given),31.9,?,–,–,–,–
COc1ccc(Cn2c(=O)c3oc4ccccc4c3n(CC(=O)Nc3c(C)cccc3C)c2=O)cc1,–,·,·,·,·,·
COc1ccc(CN2CCc3ccccc3C2)c(OC)c1OC,–,-74.6,–,–,–,–
c1ccc(-c2ccccc2OCCCN2CCCC2)cc1,–,-71.1,–,–,–,–
COc1ccc(Sc2nc(-c3ccccn3)ncc2OC)cc1,–,–,–,–,–,–
CCC1Nc2ncnc(N3CCOCC3)c2N(Cc2ccc(C)cc2)C1=O (stereo not given),–,–,–,–,–,–
O=c1cc(-c2ccccc2O)nc(-c2ccccc2)[nH]1,–,–,–,–,–,·
O=c1cc(N2CCCCC2)nc2n1CCCS2,35,–,–,–,–,–
COc1ccc(C(=O)N2CCN(c3nc4c(C)c(Cl)ccc4s3)CC2)c(OC)c1,34,·,·,·,·,·
Cc1cccn2c(=O)c(/C=N/O)c(NCc3ccccc3)nc12,–,–,–,–,–,–
Cc1ccc(C(=O)/C=C\C(=O)c2ccc(C)cc2)cc1,–,–,–,–,–,–
SMILES,DRD3 agonist,DRD3 antagonist,Rango-impB inh,Rango release inh,TSG101-PTAP inh,MmCpn inh
CCCN(C(=O)Cc1coc2cc(OC)ccc12)C1CCS(=O)(=O)C1 (stereo not given),–,-51.9,–,–,–,–
Cc1ccc(-c2nc3sc(CCNC(=O)c4ccco4)c(C)n3n2)cc1,40,·,·,·,·,·
Cc1ccccc1Cn1c(=O)n(Cc2ccc3c(c2)OCO3)c(=O)c2oc3ccccc3c21,–,·,·,·,·,·
CCOC(=O)C1CCN(Cc2ccccn2)CC1,·,·,·,·,·,–
COCCNC(=O)C1CCCN(C(=O)Cc2cccc3ccccc23)CC1 (stereo not given),–,-102,·,·,·,·
CN(C)c1nc(NCc2ccccc2)nc(SCC(=O)Nc2ccc(Cl)c(Cl)c2)n1,46,–,?,–,–,–
Cn1cnc([N+](=O)[O-])c1S(=O)(=O)c1ccc(Cl)cc1,–,-67.7,–,–,–,–
Cc1ccc(CN2CCN(Cc3ccc4c(c3)OCCO4)CC2CCO)cc1 (stereo not given),–,-55,–,–,–,–
CCCOc1c(Cl)cc(C(=O)N(Cc2cccc(OC)c2)C2CCS(=O)(=O)C2)cc1Cl (stereo not given),–,·,·,·,·,·
CCC1=Nc2cc(C(=O)NC3CCCC3)ccc2Sc2ccc(Cl)cc21,–,·,·,·,·,·
COc1ccccc1N1CCN(Cc2ccc(Br)o2)CC1,–,-81,–,–,–,–
